# Bioassay records (PubChem BioAssay)
# Dicer processing = inhibitors of human Dicer processing of pre-microRNA. Q9UPY3. cat-ELCCA pre-miR-21 Dicer processing, chemiluminescence; active compounds read high. z-score at 25 µM. actives 6% (n = 47,000); in the data active means z-score above about 3, passing the limit was not always enough;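 further: plate controls were vehicle for no effect and no enzyme for full effect; higher signal means more uncleaved substrate so more Dicer inhibition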
# An asterisk follows results filed as active. Only a selection was taken, and hits are over-represented in it overall.
SMILES,Dicer processing
CC1(C)Cc2c(sc3ncn4nc(-c5cccs5)nc4c23)C(C)(C)N1,2.3
ON(Cc1ccc(Cl)cc1)Cc1ccc(Cl)cc1,3.01*
CC(C)CNC(=O)Cn1nc(C(F)(F)F)c2c1CCCC2,1.12
Cc1c(-c2ccccc2)nc2sc3c(c2c1N)CCCC3,2.34
CC1CC(=O)c2cc(Cl)ccc2S1 (centres undefined),0.93
CC(C)(C)C(=O)CSC1=NNC(c2ccccn2)S1 (centres undefined),-2.03
CCCCCCCNC1CC(=O)N(c2ccc(Cl)cc2)C1=O (centres undefined),-0.55
CCOC(=O)C1=NNC2C(=O)N(c3cccc(Cl)c3)C(=O)C12 (centres undefined),0.89
COc1cc(CCC(C)NCc2ccccc2)ccc1O (centres undefined),-1.24
Cc1nc(C(F)(F)F)nc(Sc2ccccc2Cl)c1Oc1ccccc1,-1.19
CC(C)(C)c1ccc(NC(=O)NNc2ncccc2C#N)cc1,2.69
NC(=O)CNC(=O)COc1ccccc1,-0.24
COc1ccc2c(c1)C(C)=CC(C)(C)N2C(=O)CSc1nnc(C)s1,-1.95
CCc1ccc(-c2cn3c4ccccc4nc3n2CCO)cc1,-0.98
Cc1ccc2oc(=O)n(CCC#N)c2c1,-0.44
CC(C)(C)NS(=O)(=O)c1ccc2c(c1)oc(=O)c1cc(S(=O)(=O)NC(C)(C)C)ccc12,-0.8
CCN(CC)Cc1cc(C(C)C)c(O)c(C(C)C)c1,4.14*
O=C1C(=O)N(CCCn2ccnc2)C(c2ccccc2)/C1=C(\O)c1ccc(F)cc1 (centres undefined),-0.77
COc1cccc(OCCCCCN2CCCCC2)c1,1.33
COc1ccc(C2Nc3ccccc3NC3=C2C(=O)CC(c2ccc(OC)c(OC)c2)C3)cc1 (centres undefined),2.55
CC1(C)OC(=O)C(=Cc2ccc[nH]2)C(=O)O1,1.24
CN(C)/C=C/C(=O)c1ccc(Cl)c(Cl)c1,4.92*
CCOC(=O)c1c(NC(=O)C2Cc3ccc(C)cc3C(=O)O2)sc2c1CCC(C)C2 (centres undefined),0.15
CC(=N\Nc1c(Cl)cc(Cl)cc1Cl)/C(=N\O)C(=O)Nc1ccccc1,3.03*
CCc1ccc(-c2nnc(-c3ccc(Cl)cc3)o2)cc1,3.3*
SMILES,Dicer processing
Cc1cccc(Cn2c(C)c(C)c(S(=O)(=O)c3ccccc3)c2N)c1C,-1.43
Cc1ccc(C2c3c(n(C)c(=O)n(C)c3=O)N=C3c4ccccc4C(=O)C32)cc1Cl (centres undefined),-0.7
Cc1nc2ccccn2c1C(=O)NNS(C)(=O)=O,0.01
CC(C)(C)NS(=O)(=O)c1cccc2cccnc12,-0.27
CN1C(=O)CC(c2ccsc2)Sc2ccccc21 (centres undefined),0.73
CCSc1nc2c(c(=O)[nH]1)C(c1cc(OC)ccc1OC)C1=C(CC(C)(C)CC1=O)N2 (centres undefined),0.43
Cn1ncc(C(=O)O)c1NNC(=O)CCC(=O)O,-0.05
Cc1ccc2nc(C)nc(-c3ccccc3)c2c1,-0.07
COC(=O)C1=C(C(=O)c2ccccc2)C(c2ccccc2OC)n2nnnc2N1 (centres undefined),0.01
CSc1ccc(CN2CCN(S(=O)(=O)c3ccc4ccccc4c3)CC2)cc1,3.39*
O=C(CSc1nccc(-c2cccs2)n1)N1CCc2c([nH]c3ccccc23)C1C(F)(F)F (centres undefined),3.3*
CNC(=S)N/N=C/c1ccc(OC)c(Br)c1,1.22
COC(=O)c1ccc(C(F)(F)C(F)(F)c2ccc(C(=O)OC)cc2)cc1,0.5
Cc1ccc(OCC(O)CN2C(=O)NC(C)(C)C2=O)cc1C (centres undefined),0.02
Cc1ccc2nc(SCc3nc(-c4cccs4)no3)[nH]c2c1,-0.45
C=CCOC(=O)C1=C(C)NC2=C(C(=O)CCC2)C1c1ccc(C)cc1 (centres undefined),-0.45
O=C(CSc1nnnn1-c1ccccc1)N1CCN(S(=O)(=O)c2ccccc2)C1,2.9
CC1CCN(c2nc3ccccc3nc2SCC(=O)NC2CC2)CC1,3.08*
COC(=O)C1=C(C)NC2=C(C(=O)CC(c3ccccc3)C2)C1c1ccc(OC(C)=O)c(OC)c1 (centres undefined),-5.6
O=C(Nc1ccc(Cl)cc1)c1cncc(C#Cc2ccccc2)c1,2.02
Nc1nc2ccc(CC(=O)O)cc2s1,-2.34
O=C(N/N=C/C=C/c1ccccc1)c1ccccc1CO,-0.91
Cc1onc(-c2ccccc2)c1-c1csc(N/N=C/c2ccccc2)n1,4.05*
O=c1[nH]c(SCCO)nc2c1cnn2-c1ccc(F)cc1,1.26
Brc1ccc(OCc2nc(-c3ccncc3)no2)cc1,-0.18
Cc1ccc(S(=O)(=O)NNC(=O)c2cc([N+](=O)[O-])ccc2N)cc1,-0.92
COc1cc(C2Nc3ccc4ccccc4c3C3=C2CC(C)(C)CC3=O)ccc1O (centres undefined),-0.66
Cc1ccc2[nH]c(C)c(CN(C)C)c(=O)c2c1,0.69
